D1 antag: blocks dopamine activation of the human D1 receptor | P21728 | HEK293 TREx D1 cells, calcium flux, dopamine EC80; stronger effect = lower value | activity change, negative = inhibition, % at 10 µM | 360,000 tested, 3.2% active | AID 504652; in the data active = activity change below about -30%
Target sequence (P21728 whole entry, looked up): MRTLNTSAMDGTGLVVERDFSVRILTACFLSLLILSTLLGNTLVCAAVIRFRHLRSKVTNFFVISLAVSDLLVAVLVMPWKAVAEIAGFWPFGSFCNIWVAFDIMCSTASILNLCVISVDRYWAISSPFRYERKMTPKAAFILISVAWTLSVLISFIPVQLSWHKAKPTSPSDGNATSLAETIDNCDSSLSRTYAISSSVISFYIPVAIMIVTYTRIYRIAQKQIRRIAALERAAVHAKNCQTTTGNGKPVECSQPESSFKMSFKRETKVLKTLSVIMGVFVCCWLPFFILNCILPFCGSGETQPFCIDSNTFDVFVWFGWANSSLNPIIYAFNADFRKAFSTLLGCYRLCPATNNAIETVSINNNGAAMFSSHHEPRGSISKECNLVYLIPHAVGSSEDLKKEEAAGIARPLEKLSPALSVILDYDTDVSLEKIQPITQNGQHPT
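Cells carrying a force-coupled, tetracycline-inducible human D1 receptor report calcium flux. Each well gets a 10 s baseline, compound with 180 s monitoring, then an EC80 dopamine stimulus with a second 180 s kinetic read.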
DRD3 antagonist: antagonists of human D3 dopamine receptor. P35462. D3R cells, DiscoveRx beta-arrestin luminescence, antagonist mode; stronger effect = lower value. max response, negative = inhibition, %. 360,000 tested, 2.5% active. AID 652054; in the data active = max response below about -50%; inconclusive = no clear call, values can overlap the other calls
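Cells plated overnight at 1500 cells/well, then exposed to library compounds with dopamine controls for 90 minutes at 37 degrees C. DiscoveRx reagent added for 30–60 minutes at room temperature; luminescence read, quantitative HTS format.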
D1 agonist: agonists of human D1 dopamine receptor | P21728 | activation, % at 2 µM | HEK293 T-REx D1 cells, calcium flux, agonist mode | 360,000 tested, 1% active; in the data active = activation above about 30%
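Inducible HEK293 T-REx D1 cells, force-coupled to calcium signalling, were plated at 4000 cells/well with tetracycline and held overnight at 30 C. After no-wash calcium dye loading, compound-evoked calcium rise over 180 s flagged agonists.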
DRD3 agonist: activates the human D3 dopamine receptor; max activation, %; AID 652048; D3R DiscoveRx beta-arrestin cells, luminescence, 90 min; 410,000 tested, 0.58% active; in the data active = max activation above about 30%
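Cells at 1500/well, incubated overnight, then treated with pinned compounds (dopamine as control) for 90 min at 37 degrees C. DiscoveRx reagent added for 30 - 60 minutes at room temperature; luminescence read.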
D1 PAM: enhances dopamine response at the human D1 receptor. potentiation, % at 10 µM. P21728. 360,000 tested, 0.036% active. HEK293 TREx D1 cells, calcium flux, dopamine EC20 potentiation; in the data active = potentiation above about 30%
A number is an active result; i = inactive; ? = inconclusive; nt = not tested or not shown; ! = not active in a repeat. The list is not random: actives were taken first. Their share in the collection is about 6%.

SMILES	D1 antag	DRD3 antagonist	D1 agonist	DRD3 agonist	D1 PAM
COc1ccc(-n2c3c(c(=O)[nH]c2=O)C(NC(C)=O)(C(F)(F)F)C(=O)N3)cc1 (centres undefined)	-54!	i	i	i	i
O=C1CCc2cc(NS(=O)(=O)c3ccc(F)cc3)cc3c2N1CCC3	-38	i	i	i	i
Cc1ccc(NC(=O)Cn2c(=O)n(CCC(=O)NCc3ccc4c(c3)OCO4)c(=O)c3sccc32)c(C)c1	-33.5	nt	i	i	i
CC1=NC(=O)C(N=Nc2ccccc2C(=O)O)N1c1ccccc1 (centres undefined)	i	i	i	32	i
C#CCSc1nc(Cc2ccc(Cl)cc2)nc2ccccc12	i	i	i	48	i
Cc1c(Cl)cccc1NC(=O)CCN1CCN(C)CC1	i	i	i	i	i
O=C(CCCN1CCC(O)(c2ccc(Br)cc2)CC1)c1ccc(F)cc1	-87	-122	70	i	i
COc1cc(NC(=O)CCCn2c(=S)[nH]c3ccccc3c2=O)cc(OC)c1OC	i	i	i	i	i
Cn1cc(CN2CCN(c3ccc(Cl)cn3)CC2)c(-c2ccccc2F)n1	i	i	i	i	i
CCCCNCCOCCOc1ccccc1-c1ccccc1	i	-87	i	i	i
COc1ccc(/C=C2\OC(=S)N(C)C2=O)cc1	i	i	i	i	i
CS(=O)(=O)Nc1ccc(-c2nc3ccccc3s2)cc1	i	nt	i	i	i
CC(C)OC(=O)c1cc(C(=O)c2cc(F)ccc2O)coc1=N	i	i	i	i	i
CN(C)CCCNc1oc(-c2ccccc2Cl)nc1S(=O)(=O)c1ccccc1	i	-72.4	i	i	i
COc1ccc(-c2cc(C(=O)NCC(c3ccco3)N(C)C)c3ccccc3n2)cc1OC (centres undefined)	i	i	i	i	i
O/C(=C\c1nc2ccccc2nc1/C=C(\O)c1ccccc1)c1ccccc1	i	-66.9	i	i	i
Fc1ccc(C2=NNC(=NCc3ccccc3)SC2)cc1F	-40	i	i	i	i
CCOc1ccc(NC(=O)C2CCC(CNS(=O)(=O)c3ccc4c(c3)CCCC(=O)N4)CC2)cc1 (centres undefined)	i	nt	i	i	i
O=c1[nH]c2ccccc2nc1/C=C/c1ccc(F)cc1	i	i	35	i	i
CC(C)O/C(=N/S(=O)(=O)c1ccc(Cl)cc1)c1ccccc1	nt	i	nt	i	nt
CC(C)NC1CCC(Nc2ccnc3cc(Cl)ccc23)CC1 (centres undefined)	nt	i	nt	i	nt
COc1ccc(CCNC(=O)CN(c2ccc(C)cc2)S(=O)(=O)c2ccc(OC)cc2)cc1	i	nt	i	i	i
CC(C)(C)OC(=O)NCCc1nnc(SCc2ccc(Cl)cc2Cl)o1	i	i	i	i	i
CC1CCCCN1Cc1c(C#N)c2ccccc2n1C (centres undefined)	i	-66	i	i	i
C=C(C)CN(CC)C(=O)COc1ccc(S(=O)(=O)Nc2ccc(OC)cc2)cc1	i	i	52	i	i
SMILES	D1 antag	DRD3 antagonist	D1 agonist	DRD3 agonist	D1 PAM
CN(C)Cc1ncccc1Oc1nc2cc(-c3cccc(Cl)c3)sc2c(=O)n1C	nt	i	nt	i	nt
CCCCOc1ccc(C(=O)N2CCCC2)cc1	i	i	i	i	i
O=C1C(Cl)=C(Nc2ccc3cn[nH]c3c2)C(=O)c2ccccc21	-74.5	-119.7	i	i	i
C=C1CCN([C@@H](CC(C)C)C(=O)NCc2ccc(Cl)cc2)S(=O)(=O)c2ccccc21	nt	i	nt	i	nt
COCCNCCCOc1ccc(Cl)cc1Br	i	-78	i	i	i
O=C(NCc1ccco1)C1CCN(C(=O)c2ccc(Cl)cc2)CC1	i	i	i	i	i
CN1CCc2c(sc3c2C(=O)NC(c2ccc(OC(=O)c4ccc(C(C)(C)C)cc4)cc2)N3)C1 (centres undefined)	i	nt	263	i	i
CN1CCN(/N=C/c2ccc(-c3ccccc3)cc2)CC1	-76.2	i	72.1	i	i
Cn1nnnc1Sc1ncnc2scc(I)c12	i	nt	i	nt	i
O=C(NC(c1ccc2ccccc2n1)c1cccs1)C1CCN(Cc2cccc(C(F)(F)F)c2)CC1 (centres undefined)	nt	?	nt	i	nt

Assay outcomes as filed in PubChem BioAssay.
